Laboratory results taken from PubChem BioAssay (Tox21).
Where “and” joins values, the source holds several entries; their conditions need not be identical. Identical values can stand only once. Results filed as inconclusive are left out. Entries that show only a call come without a potency. Calls of active or inactive are those of the source. Unless noted, the call rests on the fitted dose curve; in most records, active means well fitted curve in the direction sought with a large enough effect in the repeat runs; inconclusive means weak or mixed curves; inactive means no such curve, though single readings can be large; an effect the other way counts as inactive or inconclusive.

Assays:
[1] = qHTS assay to identify small molecule that activate the aryl hydrocarbon receptor (AhR) signaling pathway - cell viability counter screen (AID 743086); further: nearly all actives have a fitted effect of over 45% in size
In short: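 HepG2-AhR-luc (HG2L7.5c1) cells, 4000/well, were preincubated 5 h at 37C, exposed to compound in qHTS format for 24 hr at 37C, then given CellTiter-Fluor for 30 min; viability was read as fluorescence in the reporter wells.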

[2] = qHTS assay to identify small molecule antagonists of the peroxisome proliferator-activated receptor gamma (PPARg) signaling pathway - cell viability counter screen (AID 743194); conditions: Potency: co-treated with 50 nM rosiglitazone unless noted; further: nearly all actives have a fitted effect of over 55% in size
In short: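 PPARg-UAS-bla HEK293H cells were plated, rested 5 h at 37 C, then treated with compounds plus rosiglitazone (50 nM final) for 17 h at 37 C; viability was then read by CellTiter-Glo luminescence after 30 min at room temperature.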

[3] = qHTS assay for small molecule agonists of the antioxidant response element (ARE) signaling pathway - cell viability counter screen (AID 743203; calls by dose curve; further: nearly all actives have a fitted effect of over 55% in size)
In short: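 Cells (ARE-bla HepG2, 2,000/well) receive DMSO-dissolved compounds after a 5 hrs rest. Plates incubate 16 hrs at 37C/5% CO2. CellTiter-Glo luminescence is then recorded after 30 min at room temperature.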

[4] = qHTS assay for small molecule activators of the heat shock response signaling pathway - cell viability counter screen (AID 743209); further: nearly all actives have a fitted effect of over 50% in size
In short: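 Quantitative HTS format, Tox21 10K library. HeLa cells carrying an HSE-driven beta-lactamase reporter were treated 5 h at 37 C, then assessed for viability by CellTiter-Glo luminescence.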

[5] = target: Peroxisome proliferator-activated receptor gamma (Homo sapiens) (UniProt P37231); assay: qHTS assay to identify small molecule agonists of the peroxisome proliferator-activated receptor gamma (PPARg) signaling pathway (AID 743094; active means well fitted activation curve with a large enough effect in the signal ratio in the repeat runs, not every such curve was filed as active; the % refers to the signal ratio)
Sequence of Peroxisome proliferator-activated receptor gamma (Homo sapiens) (P37231 whole entry, looked up): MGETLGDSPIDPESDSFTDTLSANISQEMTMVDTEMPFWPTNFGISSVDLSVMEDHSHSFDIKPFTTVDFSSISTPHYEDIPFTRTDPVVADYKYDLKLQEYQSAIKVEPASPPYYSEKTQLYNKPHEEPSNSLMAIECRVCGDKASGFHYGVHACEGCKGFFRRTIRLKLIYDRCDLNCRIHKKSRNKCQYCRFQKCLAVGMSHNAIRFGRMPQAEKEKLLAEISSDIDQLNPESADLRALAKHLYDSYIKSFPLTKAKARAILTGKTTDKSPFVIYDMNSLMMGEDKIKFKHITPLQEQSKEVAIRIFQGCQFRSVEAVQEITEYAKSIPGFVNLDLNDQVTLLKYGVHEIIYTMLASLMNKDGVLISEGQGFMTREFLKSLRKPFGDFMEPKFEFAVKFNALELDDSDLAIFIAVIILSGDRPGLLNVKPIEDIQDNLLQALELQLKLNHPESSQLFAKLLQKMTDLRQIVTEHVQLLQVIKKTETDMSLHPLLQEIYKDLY
In short: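 Stably transfected HEK293H cells (GeneBLAzer PPARg UAS-bla) were incubated with test substances for 17 h at 37C after a 5 h pre-incubation; beta-lactamase activity was then detected by FRET substrate fluorescence.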

[6] = qHTS assay for small molecule activators of the heat shock response signaling pathway (AID 743210; active means well fitted activation curve with a large enough effect in the signal ratio in the repeat runs, with a control signal flat, not every such curve was filed as active; the % refers to the signal ratio;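 on activation: HeLa cells with beta-lactamase reporter driven by heat shock elements; series mostly up to about 63 µM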)
In short: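 Reporter gene assay: HeLa cells stably bearing an HSE-bla construct, compound treatment 5 h at 37 C, LiveBLAzer substrate 2.5 h at RT, fluorescence intensity.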

[7] = target: Aryl hydrocarbon receptor (Homo sapiens) (UniProt P35869); assay: qHTS assay to identify small molecule that activate the aryl hydrocarbon receptor (AhR) signaling pathway (AID 743085); further: nearly all actives have a fitted effect of over 15% in size;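 on activation: HG2L7.5c1 human HepG2 liver cells with stably integrated DRE-driven firefly reporter; series mostly up to about 70 µM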
Sequence of Aryl hydrocarbon receptor (Homo sapiens) (P35869 whole entry, looked up): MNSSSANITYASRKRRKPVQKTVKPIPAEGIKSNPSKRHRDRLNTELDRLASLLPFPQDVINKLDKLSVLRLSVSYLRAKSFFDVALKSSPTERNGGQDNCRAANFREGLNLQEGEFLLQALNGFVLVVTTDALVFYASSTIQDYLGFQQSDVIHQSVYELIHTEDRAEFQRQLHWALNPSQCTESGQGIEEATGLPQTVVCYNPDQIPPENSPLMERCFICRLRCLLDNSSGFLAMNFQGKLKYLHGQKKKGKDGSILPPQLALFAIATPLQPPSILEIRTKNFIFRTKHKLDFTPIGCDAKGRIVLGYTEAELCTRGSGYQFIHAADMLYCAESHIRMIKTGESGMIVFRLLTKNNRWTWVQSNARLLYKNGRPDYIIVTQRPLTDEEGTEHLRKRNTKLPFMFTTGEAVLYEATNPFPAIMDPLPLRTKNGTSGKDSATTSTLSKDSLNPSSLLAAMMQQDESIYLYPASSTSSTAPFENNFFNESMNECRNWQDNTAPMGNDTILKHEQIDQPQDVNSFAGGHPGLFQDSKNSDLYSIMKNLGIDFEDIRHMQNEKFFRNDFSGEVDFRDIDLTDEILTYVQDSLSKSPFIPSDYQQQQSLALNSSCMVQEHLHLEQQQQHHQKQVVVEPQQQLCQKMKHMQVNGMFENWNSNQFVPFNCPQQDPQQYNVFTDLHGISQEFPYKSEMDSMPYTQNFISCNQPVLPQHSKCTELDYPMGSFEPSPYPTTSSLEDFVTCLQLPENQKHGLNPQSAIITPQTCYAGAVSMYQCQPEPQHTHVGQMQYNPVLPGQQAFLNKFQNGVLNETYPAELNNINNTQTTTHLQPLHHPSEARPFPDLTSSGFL
In short: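 Reporter assay in engineered HepG2 line HG2L7.5c1, whose plasmid carries twenty dioxin responsive elements upstream of firefly luciferase. Treatment lasted 24 h at 37C; ONE-Glo luminescence gauged induction.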
Potency means the concentration at half of the fitted maximal effect.

Structure (SMILES)	Potency [1]	Potency [2]	Potency [3]	Potency [4]	Potency [5]	Potency [6]	Potency [7]
Cn1cc(C2=C(c3cn(C4CCN(Cc5ccccn5)CC4)c4ccccc34)C(=O)NC2=O)c2ccccc21	inactive	inactive	inactive	inactive	–	–	–
Cc1c(Cl)c(=O)oc2cc(OP(=O)(OCCCl)OCCCl)ccc12	–	inactive	inactive	inactive	inactive	inactive	–
CC1(c2ccc(Oc3ccccc3)cc2)OC(=O)N(Nc2ccccc2)C1=O (configuration not stated)	inactive	8.76 µM (active)	24.5 µM (active)	34.9 µM (active)	–	–	inactive
CSCCCN=C=S	inactive	–	–	43.6 µM (active)	–	–	inactive
CS(=O)(=O)c1ccc(C(=O)C2C(=O)CCCC2=O)c([N+](=O)[O-])c1	inactive	–	inactive	inactive	–	inactive	inactive
COc1cccc2c1C(=O)c1c(O)c3c(c(O)c1C2=O)C[C@@](O)(C(=O)CO)CC3OC1CC(N2CCOC(OC)C2)C(O)C(C)O1 (some centres not stated)	–	–	9.44 µM (active)	–	–	inactive	–
COP(=O)(OC)SCn1c(=O)oc2cc(Cl)cnc21	inactive	inactive	48.6 µM (active)	–	–	inactive	43.3 µM (active)
CCOCn1c(-c2ccc(Cl)cc2)c(C#N)c(Br)c1C(F)(F)F	–	1.95 µM (active)	–	–	–	–	inactive
COc1cc(C=O)cc2c1[C@H](COC(N)=O)[C@]1(OC(C)=O)ON2C[C@H]2[C@@H]1N2C(C)=O	0.306 µM (active)	inactive	0.154 µM (active)	2.45 µM (active)	–	inactive	inactive
CCCCOCN(C(=O)CCl)c1c(CC)cccc1CC	inactive	inactive	48.6 µM (active)	inactive	–	–	inactive
CCOc1cc(C(C)(C)C)ccc1C1COC(c2c(F)cccc2F)=N1 (configuration not stated)	inactive	11.8 µM (active)	–	inactive	inactive	–	–
N#C/C=C/C#N	–	–	inactive	inactive	–	–	inactive
O=C(CCCN1CCC2(CC1)C(=O)NCN2c1ccccc1)c1ccc(F)cc1	–	inactive	–	inactive	–	inactive	–
O=C(O)C1C2CCC(O2)C1C(=O)O (configuration not stated)	inactive	inactive	inactive	inactive	–	inactive	–
CC(Cc1ccc(C(C)(C)C)cc1)CN1C[C@@H](C)O[C@@H](C)C1 (some centres not stated)	–	49 µM (active)	–	inactive	–	inactive	inactive
ClC1=C(Cl)C2(Cl)C3C(Cl)C(Cl)CC3C1(Cl)C2(Cl)Cl (configuration not stated)	inactive	24.5 µM (active)	61.1 µM (active)	21.8 µM (active) and 38.9 µM (active)	–	–	–
Oc1ccc(C2(c3ccc(O)cc3)c3ccccc3-c3ccccc32)cc1	–	17.4 µM (active)	27.3 µM (active)	21.9 µM (active)	–	–	inactive

Structure (SMILES)	Potency [1]	Potency [2]	Potency [3]	Potency [4]	Potency [5]	Potency [6]	Potency [7]
CCN(CC)c1c([N+](=O)[O-])cc(C(F)(F)F)c(N)c1[N+](=O)[O-]	inactive	inactive	inactive	inactive	–	inactive	inactive
O=C(O)COc1nc(Cl)c(Cl)cc1Cl	–	–	inactive	inactive	–	inactive	inactive
CCCSP(=O)(OCC)SCCC	inactive	–	–	inactive	–	inactive	inactive
CC(=O)/C=C/c1ccc2c(c1)OCO2	inactive	inactive	inactive	–	inactive	–	–
Cc1cc(SCc2sc(-c3ccc(C(F)(F)F)c(F)c3)nc2C)ccc1OCC(=O)O	–	49 µM (active)	–	–	2.45 µM (active)	–	inactive
O=[N+]([O-])O.O=[N+]([O-])O.[Cd]	–	0.155 µM (active)	0.611 µM (active)	inactive	–	–	inactive
O=C(Nc1ccc2[nH]ccc2c1)c1cc2cc(F)ccc2n1Cc1cccc(F)c1	–	19.5 µM (active)	30.6 µM (active)	49 µM (active)	–	–	inactive
O=c1c(C2CC(c3ccc(-c4ccc(Br)cc4)cc3)Cc3ccccc32)c(O)sc2ccccc12 (configuration not stated)	–	13.3 µM (active)	33.5 µM (active)	–	–	–	–
Oc1ccc2ccc3cccc4ccc1c2c34	inactive	–	–	inactive	–	–	–
Oc1c(Br)c(Br)c(Br)c(Br)c1Br	inactive	49.3 µM (active)	24.5 µM (active)	inactive	–	–	–
O=C1c2ccccc2C(=O)C1C(=O)C(c1ccccc1)c1ccc(Cl)cc1 (configuration not stated)	inactive	11 µM (active)	30.6 µM (active)	–	–	–	inactive
N#CC(Cl)Cl	–	–	inactive	inactive	–	–	inactive
c1ccc2c(c1)OCC(C1=NCCN1)O2 (configuration not stated)	–	inactive	inactive	inactive	–	–	inactive
CC(=O)c1cc(C(C)(C)C)cc2c1CCC2(C)C	–	inactive	inactive	–	inactive	–	inactive
c1ccc2cc3c(cc2c1)-c1cccc2cccc-3c12	inactive	inactive	inactive	inactive	–	5.21 µM (active)	0.12 µM (active)
Nc1ccc(Sc2ccc(N)cc2)cc1	inactive	inactive	–	inactive	–	inactive	13.7 µM (active)
CC(c1ccc(O)cc1)c1ccc(O)cc1	inactive	inactive	inactive	inactive	–	inactive	–
